Screens from PubChem BioAssay.
GRIN3A LBD mod – NR3A (human) ligand-binding domain modulation. NR3A LBD differential scanning fluorimetry, Tm shift; 0% = protein alone, 100% = glycine-bound protein. 340,000 compounds, 2.5% hits. AID 1259313. Tm shift relative to glycine control, % at 25 µM;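 active = melting temperature shift of at least 10% of the positive control shift, at one fixed dose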
MPTP inh – permeability transition pore inhibition. isolated mouse mitochondria, Ca2+ swelling absorbance, 30 min. inhibition, % at 10 µM. 360,000 compounds, 1.4% hits;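 active = inhibition of 50% or more, scaled per plate between neutral and stimulator controls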
FAS TE block – blocks the thioesterase domain of human fatty acid synthase; P49327; recombinant FAS-TE, OMFH fluorogenic substrate, fluorescence endpoint; inhibition, % at 15 µM; 360,000 compounds, 0.67% hits;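 active = compounds whose normalised, plate-corrected inhibition of enzyme fluorescence in the single-dose primary screen is 50% or more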
p-CIP stab down – lowers stability of the mouse p/CIP coactivator protein. Q05BA5. F442A p/CIP-EGFP cells, EGFP fluorescence, 16 h. decrease of EGFP signal, % at 10 µM. 290,000 compounds, 0.01% hits. AID 1984;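 active = EGFP signal decrease of at least 30% at 10 µM or well 3 SD below plate mean, unless failing retest; inactive = the rest, including hits failing retest or dose response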
beta cell repl – MIN6 beta-cell proliferation induction; AID 2380; 330,000 compounds, 0.29% hits; MIN6 cells proliferation, ATPlite luminescence, 48 h; cells starved in 0.2% serum; 100% = growth in 10% serum; proliferation, % at 10 µM;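 active = compounds whose signal lies at least 3.5 SD above the mean of all wells on their plate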
Rh123 counter – membrane potential counter-screen of mitochondrial pore inhibitors | shares compounds with MPTP inh | isolated mitochondria, Rhodamine 123 fluorescence | inhibition, % at 10 µM | 5,000 compounds, 78% hits; in the data active = inhibition above about 22%
MPTP swell DR – MPTP inhibition, dose response swelling confirmation; shares compounds with MPTP inh; isolated mitochondria swelling, absorbance; AID 651561; IC50, µM; 780 compounds, 58% hits; in the data active = IC50 below about 20 µM
MPTP cs DR – MPTP inhibitor counter-screen activity, dose response | AID 651564 | isolated mitochondria counterscreen, fluorescence read-out | IC50, µM | shares compounds with MPTP inh | 780 compounds, 49% hits; in the data active = IC50 below about 80 µM
Hits are given with their value; . = inactive; / = not tested or not shown; ! = not active in a repeat. Sampled rows, rich in hits. Any-hit rate of the full collection: about 4.1%.

SMILES	GRIN3A LBD mod	MPTP inh	FAS TE block	p-CIP stab down	beta cell repl	Rh123 counter	others
Cc1c(NC(=O)Nc2ccc(Cl)c(Cl)c2)sc(=S)n1C	22	51	.	/	.	64
Cc1ccc(Cl)cc1-c1cc(C(=O)NCc2ccc(C(F)(F)F)cc2)[nH]n1	/	52	.	/	/	96
COc1cc(NC(=O)c2cccs2)cc(OC)c1	.	.	.	.	.	/
Cc1ccc(S(=O)(=O)NCCNC(=O)c2ccccc2)cc1	.	.	.	.	.	/
CN(C)CC1CCCCC1C1(O)c2ccccc2CSc2sccc21 (stereo not given)	.	57	.	.	.	.	MPTP swell DR=18;MPTP cs DR=.
O=C1c2ccc(Oc3ccc([N+](=O)[O-])cc3)cc2C(=O)N1c1ccncc1	.	87	.	.	.	79
Cc1cc(-c2csc(Nc3ccccn3)n2)ccc1F	.	.	.	.	.	/
CC(=O)Nc1ccc(S(=O)(=O)Nc2nc3ccccc3nc2N2CCCCCC2)cc1	.	.	.	.	.	/
CC1=C(C(=O)N2CCOCC2)CC(CC(=O)NC2CCCCC2)C(=O)N1Cc1ccc(F)cc1 (stereo not given)	/	.	.	/	/	/
CS(=O)(=O)c1ccc2nc(NC(=O)Nc3ccc(Cl)c(Cl)c3)sc2c1	31	95	.	.	.	71
CCN(CC)c1ccc(NC(=O)c2cc(Cl)ccc2OC)cc1	.	99	.	.	.	.	MPTP swell DR=14;MPTP cs DR=.
Cc1ccc(NC(CC(=O)c2ccccc2)C(=O)O)cc1Cl (stereo not given)	.	.	.	.	.	/
Cc1cc(C)c(CN2CCN(C(=O)Cn3cnc4c(NCc5ccccc5)ncnc43)CC2)c(C)c1	.	80.3	.	/	/	84.1
CC(NC(=S)Nc1ccc(OC(F)F)cc1OC(F)F)C(C)(C)C (stereo not given)	.	86	.	.	.	91
COc1ccc(Cl)cc1C(=O)Nc1ccncc1	.	.	.	.	.	/
C=CC(C)(C)c1c(O)c(CC=C(C)C)c(O)c2c(=O)c3ccc(O)c(O)c3oc12	32.7	84.9	.	/	.	40.0
O=[N+]([O-])c1ccc(O)c(/C=N/Nc2ccccc2Cl)c1	.	94	.	.	.	91
Cc1nn(C)c(C)c1CCC(=O)NC1CC(C)(C)Cc2c1cnn2-c1ccccc1 (stereo not given)	.	.	.	.	.	/
CC(=O)CC(=O)NC1CCc2ccccc21 (stereo not given)	.	.	.	/	/	/
O=S(=O)(N/N=C/c1ccc2c(c1)OCO2)c1ccc(Br)cc1	.	.	.	.	.	/
CCOc1ccc(C(=O)Nc2cccc([N+](=O)[O-])c2)cc1Br	27.0	79.6	.	.	.	68.8
Cc1csc(SCC(=O)c2c(N)n(CC(C)C)c(=O)n(C)c2=O)n1	.	50.8	.	.	.	.	MPTP swell DR=.;MPTP cs DR=5.82
N=c1sccn1CC(=O)Nc1cccc(Oc2ccccc2)c1	.	92.1	.	.	.	.	MPTP swell DR=4.94;MPTP cs DR=.
COCCCC/C(=N\OCCN)c1ccc(C(F)(F)F)cc1	.	82!	.	.	.	.	MPTP swell DR=13;MPTP cs DR=.
Cc1cc(=O)[nH]c(SCC(=O)/C=C2\N(C)c3ccccc3C2(C)C)n1	.	88.7	.	.	.	53.2
SMILES	GRIN3A LBD mod	MPTP inh	FAS TE block	p-CIP stab down	beta cell repl	Rh123 counter	others
COc1ccc(OC)c(NC(=O)CN(Cc2ccc(F)cc2)C2CCCCC2)c1	.	.	.	.	.	/
Cc1ccc(NC(=O)CN2C(=O)NC(C)(c3ccccc3)C2=O)c(C)c1 (stereo not given)	.	.	.	.	.	/
Fc1ccc(-n2cc(CNCCc3ccccn3)c(-c3ccccc3Cl)n2)cc1	.	72.2	.	.	.	.	MPTP swell DR=9.84;MPTP cs DR=47.7
CCN(CC)S(=O)(=O)c1cc(C(=O)NCCN2CCOCC2)ccc1Cl	.	.	.	.	.	/
CCCCn1c(/C=N/Nc2nc3ccccc3[nH]2)nc2ccccc21	.	100	.	.	.	84
CC(=O)Nc1ccc(-c2ccnc3c2CC(C)(C(=O)NCc2ccc(N4CCN(C)CC4)cc2)O3)cc1 (stereo not given)	/	.	.	/	/	/
N#CCC(=O)Nc1ccc(C(=O)OCC(=O)C23CC4CC(CC(C4)C2)C3)cc1	.	.	.	/	.	/
O=C(NCCc1ccccc1C(F)(F)F)c1cc(COc2ccccc2)on1	/	.	.	/	/	/
CCCc1c(NC(=O)Nc2ccc(F)cc2)cnn1-c1ccccc1	.	51.5	.	.	.	66.5
COc1ccc(/C=C/c2ccc3c(Br)ccc(O)c3n2)cc1	.	.	.	.	.	/
CCCc1cc(=O)oc2cc(C)cc(OC(=O)c3ccco3)c12	.	84	.	.	.	88
Cc1ccc(NC(=O)C2C(c3ccccc3)C2(Cl)Cl)c(C)c1 (stereo not given)	.	53	.	.	.	62
CCC(C(=O)NC1CCCC1)n1c(C2CCCC2)nc2ccccc21 (stereo not given)	/	.	/	/	/	/
Cc1cccc(NC(=O)c2nc[nH]c2C(=O)NCCCCCNC(=O)OC(C)(C)C)c1	.	.	.	/	.	/
CCN(CC)Cc1c(C(=O)N/N=C/c2cccnc2)nnn1-c1nonc1N	.	.	.	.	.	/
CCCC(=O)N1CCOCC1c1cc(C(=O)NCc2ccccc2)no1 (stereo not given)	/	.	.	/	/	/
CCc1nc2ccc(C(=O)N(CC)CCN(C)C)cn2c1N(C)C(=O)C1CCCCC1	/	.	.	/	/	/
COc1ccc(CCNC(=O)Nc2cccc([N+](=O)[O-])c2)cc1	.	84.9	.	.	.	82.8
CCN1CCN(c2ncc(C(=O)Nc3c(F)cc(F)cc3Br)c3ccccc23)CC1	.	70	.	.	.	.	MPTP swell DR=7.9;MPTP cs DR=.
CCN(CC(=O)Nc1c(F)cccc1F)C(=O)/C=C/c1cn(Cc2ccccc2)nc1-c1cccnc1	.	.	.	.	.	/
O=C1c2cc3c(cc2CCC1c1ccc2c(c1)OCO2)OCO3 (stereo not given)	/	.	.	/	/	/
Cc1ccc(C(=O)CCC(=O)Nc2cccc(C)c2)cc1	.	.	.	.	.	/
CCc1nc2c(OCc3ccc(Cl)cc3)cccn2c1N(C)C(=O)c1ccc(C)cc1	/	.	.	/	/	/
C[C@@H](c1ccccc1)N1C[C@H](COCc2ccccc2)Oc2cc(N3CC[C@H](O)C3)ccc2S1(=O)=O	/	.	.	/	/	/
Oc1ccc(Cl)cc1-c1cc(C(F)(F)C(F)F)nc(-c2ccccc2)n1	.	90	.	.	.	.	MPTP swell DR=8.1;MPTP cs DR=<2.5
